Y pestis TopoI – inhibitors of Yersinia pestis topoisomerase I. Y. pestis Topo-I cleavage product accumulation, plate reader. activity, % at 10 µM. actives 0.064% (n = 360,000). AID 504884; in the data active means activity above about 50%, passing the limit was not always enough
Mtb FBA inh – Mtb fructose-bisphosphate aldolase inhibition; AID 588726; inhibition, % at 1 µM; purified M. tuberculosis FBA, fluorescence read-out; P9WQA3; actives 2.3% (n = 360,000); in the data active means inhibition above about 27%;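 further: 0% = vehicle and 100% = reference inhibitor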
Target sequence (P9WQA3 whole entry, looked up): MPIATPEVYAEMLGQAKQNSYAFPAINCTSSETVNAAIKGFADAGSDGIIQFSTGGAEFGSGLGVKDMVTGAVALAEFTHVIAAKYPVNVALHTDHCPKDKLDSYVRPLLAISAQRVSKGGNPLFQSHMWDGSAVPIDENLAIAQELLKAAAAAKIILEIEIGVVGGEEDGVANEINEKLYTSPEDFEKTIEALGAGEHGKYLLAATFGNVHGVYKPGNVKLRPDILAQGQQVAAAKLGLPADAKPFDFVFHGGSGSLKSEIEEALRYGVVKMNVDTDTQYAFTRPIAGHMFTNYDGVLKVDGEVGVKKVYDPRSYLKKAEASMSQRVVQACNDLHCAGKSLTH
TcdB GH inh – TcdB glycohydrolase inhibition; actives 0.24% (n = 350,000); P18177; AID 652162; TcdB glycohydrolase enzymatic assay, plate reader; inhibition, % at 9.99 µM
PrPC TRFRET – cell surface PrPC inhibition, primary TR-FRET screen; P04156; TR-FRET read-out; inhibition, % at 13.8 µM; actives 0.43% (n = 370,000); AID 720596; in the data active means inhibition above about 24%; further: 0% = median of the test wells and 100% = reference compound wells
GDH-TPI counter-1 – GDH-TPI coupled enzyme inhibition counter-screen. inhibition, % at 4.8 µM. GDH-TPI coupled enzyme counterscreen, NADH absorbance. AID 588335. actives 1.2% (n = 360,000); in the data active means inhibition above about 30%;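 further: 0% = DMSO wells and 100% = wells lacking the enzyme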
Mtb FBA confirm – Mtb FBA inhibition, confirmed; shares compounds with Mtb FBA inh; purified M. tuberculosis FBA, fluorescence read-out; inhibition, % at 1 µM; actives 78% (n = 5,600); AID 651616; in the data active means inhibition above about 27%;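 further: 0% = vehicle wells and 100% = reference inhibitor wells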
GDH-TPI counter-2 – inhibits GDH-TPI coupling enzymes, flagging Mtb FBA hits. actives 81% (n = 5,600). GDH-TPI coupled enzyme counterscreen, fluorescence. inhibition, % at 1 µM. shares compounds with Mtb FBA inh
GDH-TPI DR – inhibits GDH-TPI coupling enzymes in dose response; AID 652145; actives 79% (n = 170); shares compounds with Mtb FBA inh; IC50, µM; GDH-TPI coupled enzyme assay, fluorescence, artifact counterscreen; call rule not given here
Active calls of the source: *; . = no result shown; + = active, no number. In the library only some 3.2% were active in any assay of this set; here they are far more common. Unless noted, no stated cut-off is given here; in the data, active means inhibition above about 10%; inactive means the rest.

SMILES | Y pestis TopoI | Mtb FBA inh | TcdB GH inh | PrPC TRFRET | GDH-TPI counter-1 | Mtb FBA confirm | GDH-TPI counter-2 | others
CC(=O)OC[C@H]1O[C@@H](Sc2cccc3cccnc23)[C@H](OC(C)=O)[C@@H](OC(C)=O)[C@H]1OC(C)=O | -10.2 | 34.5* | 1.1 | 1.6 | -1.4 | 66.7* | 83.3*
COc1ccc(CC(=O)N2CCN(c3ccc(C4=NNC(=O)CC4C)cc3)CC2)cc1 (stereo unspecified) | -7.7 | 31.9* | . | -0.8 | 22.4 | 162.0* | 131.8*
COc1ccc(-c2oc3cccnc3c2-c2ccc(OC)nc2)cc1 | -0.1 | 138.8* | 1.5 | -0.1 | 7.6 | . | .
C[C@H]1CN([C@@H](C)CO)C(=O)c2cc(/C=C/c3ccccc3)cnc2O[C@H]1CN(C)C(=O)Cc1cccnc1 | . | . | 1.7 | . | . | . | .
COc1ccc(-c2[nH]ncc2C2N=C(N)Nc3nc4ccccc4n32)cc1 (stereo unspecified) | -8.1 | 33.9* | -4.4 | 6.1 | -0.6 | 70.0* | 51.9*
CNC(=O)c1ccc(-c2sc3nc(N4CCOCC4)c4c(c3c2N)CC(C)(C)OC4)o1 | -5.3 | 40.9* | . | -10.4 | 24.3 | 45.5* | 29.9*
CC(=O)Oc1ccc(C(=O)Nc2ccc3c(c2)C(=O)N(CCC(=O)O)C3=O)cc1 | -8.1 | 47.3* | . | -3.5 | 22.6 | 131.6* | 110.0*
C[C@@H]1CCCCO[C@@H](CN(C)Cc2ccncc2)[C@@H](C)CN([C@@H](C)CO)C(=O)c2cc(NC(=O)CCC(F)(F)F)ccc2O1 | . | . | 1.1 | . | . | . | .
COc1ccc(-c2cc(=O)c3ccccc3[nH]2)cc1 | 0.0 | 11.8 | 0.1 | 3.3 | 11.2 | . | .
Cn1ccc2c(-c3ccc(F)cc3)cc3c(c21)C1CCC3C1 (stereo unspecified) | . | 8.6 | 1.6 | -1.9 | . | . | .
Cc1ccc(N/N=C2/CCCNC2=O)cc1 | -2.3 | -1.1 | . | -5.3 | 9.2 | . | .
CCCN1CCN(CCCNC(=O)c2cc3c(=O)[nH]c4ccccc4c3s2)CC1 | -3.4 | 46.8* | 1.3 | -4.5 | 4.7 | 91.1* | 76.1*
COC(=O)c1c(C(=O)OC)c(C)n(Cc2ccco2)c1C | 6.0 | -1.3 | . | -2.3 | 3.7 | . | .
O=C(CC(c1cccs1)S(=O)(=O)c1ccccc1)c1ccc(F)cc1 (stereo unspecified) | -2.0 | -2.9 | . | 7.0 | 4.0 | . | .
C[C@H]1CN([C@@H](C)CO)C(=O)c2cccc(NS(=O)(=O)c3cccs3)c2O[C@H]1CN(C)C | . | . | -0.2 | . | . | . | .
CCN(CC)CCN1C(=O)c2ccccc2NC1c1cccc(F)c1 (stereo unspecified) | -10.5 | 50.6* | . | 0.0 | 8.0 | 27.3* | 21.3*
CCOC(=O)c1sc(NC(=O)Cn2nnc3sc4c(c3c2=O)CCCC4)nc1C | 0.2 | -1.3 | . | -1.9 | 28.7 | . | .
Cc1ccccc1C(=O)Nc1ccc2c(c1)C(=O)NC2=O | -2.4 | 38.8* | 0.3 | -4.5 | 6.2 | 0.5 | 2.4
Clc1ccc2c(N/N=C/c3cccnc3)ccnc2c1 | -8.6 | -0.7 | -0.1 | -23.5 | 10.6 | . | .
CCC(=O)Nc1ccc2c(c1)C(=O)N(C)C[C@@H](OC)[C@H](C)CN(CCc1ccccc1)[C@@H](C)CO2 | . | . | 0.5 | . | . | . | .
C[C@@H]1CCCCO[C@H](CN(C)S(=O)(=O)c2cn(C)cn2)[C@H](C)CN([C@@H](C)CO)C(=O)c2cc(NC(=O)CCCN(C)C)ccc2O1 | . | . | 1.2 | . | . | . | .
C[C@H]1CN([C@@H](C)CO)C(=O)c2cc(NC(=O)CCCN(C)C)ccc2O[C@@H]1CN(C)S(=O)(=O)c1ccc(Cl)cc1 | . | . | 1.1 | . | . | . | .
O=C1OCC2=C1C(c1ccc(F)cc1)c1cc3c(cc1N2)OCO3 (stereo unspecified) | -1.7 | 27.2* | . | 12.8 | 7.1 | 133.2* | 141.8*
CC(=O)NC(=O)c1ccc(-c2ccc(Cl)cc2)o1 | 3.0 | 78.0* | 0.6 | 7.5 | 20.8 | 46.1* | 56.0*
O=S(=O)(Nc1nc2ccccc2nc1N1CCc2ccccc2C1)c1ccc(Cl)cc1 | 6.7 | 65.5* | . | 1.9 | 32.1* | + | +
SMILES | Y pestis TopoI | Mtb FBA inh | TcdB GH inh | PrPC TRFRET | GDH-TPI counter-1 | Mtb FBA confirm | GDH-TPI counter-2 | others
O=C(c1ccc2nc3ccccc3c(=O)n2c1)N1CCN(Cc2ccc3c(c2)OCO3)CC1 | 9.3 | 69.2* | . | -37.6 | 4.0 | -3.6 | -10.3
O=C(c1ccccc1)c1ccc(OCC(O)CN2CCOCC2)cc1 (stereo unspecified) | 2.9 | 76.3* | . | 2.4 | -10.6 | 15.7 | 9.0 | GDH-TPI DR=>10
COc1ccccc1/C=N/NC(=O)c1cccc(NC(=O)c2ccccc2Cl)c1 | -1.0 | 2.2 | 3.1 | -0.9 | 18.9 | . | .
C[C@H]1CN([C@@H](C)CO)C(=O)c2cccc(NC(=O)c3nc4ccccc4s3)c2O[C@@H]1CN(C)S(=O)(=O)c1ccc(Cl)cc1 | . | . | 0.5 | . | . | . | .
COc1ccc(S(=O)(=O)Nc2cccc3c2O[C@@H](CN(C)Cc2ccccc2)[C@@H](C)CN([C@@H](C)CO)C3=O)cc1 | . | . | 0.8 | . | . | . | .
Cc1cc(OCC(=O)NC2CC2)c2c(C)c(C)c(=O)oc2c1 | -0.1 | 76.3* | 1.9 | 3.2 | 13.8 | 52.9* | 44.7*
O=C1NC(=O)N(c2ccc(Cl)cc2)C(=O)/C1=C/c1coc2ccc(O)cc2c1=O | 5.5 | 0.0 | -1.5 | -5.3 | 21.5 | . | .
C/C(C=Nn1c(-c2ccc(F)cc2)n[nH]c1=S)=C/c1ccco1 | . | . | . | 5.9 | . | . | .
CN(Cc1ccccn1)C(=O)CC1C(=O)NCCN1Cc1cccc(Oc2ccccc2)c1 (stereo unspecified) | 4.4 | 31.8* | 0.6 | 1.6 | 5.9 | 164.8* | 122.3*
CC(=O)N1CC2(NC(=O)c3ccccc3N2)c2ccccc21 (stereo unspecified) | 8.9 | 80.4* | 1.7 | 4.4 | 4.3 | + | 188.2*
C[C@H]1CN([C@@H](C)CO)C(=O)c2cc(NC(=O)Nc3ccc(F)cc3)ccc2O[C@H]1CN(C)S(=O)(=O)c1ccc(Cl)cc1 | . | . | -10.6 | . | . | . | .
O=C(O)c1ccccc1NC(c1ccccc1)c1ccc2cccnc2c1O (stereo unspecified) | 2.3 | 37.9* | -0.6 | 8.4 | 13.3 | + | +
Cc1ccc2nc(-c3ccc(NC(=O)CSc4nccc(=O)[nH]4)cc3)sc2c1 | 6.8 | 52.7* | 1.1 | -1.0 | 23.9 | + | +
CC1CN(c2oc(-c3ccco3)nc2C#N)CC(C)O1 (stereo unspecified) | -3.1 | 88.0* | . | -4.2 | 13.5 | 138.5* | 92.8*
CN(C)c1ccc(/C=N/NC2=NS(=O)(=O)c3ccccc32)cc1 | -4.9 | -4.8 | 1.6 | 4.0 | 23.4 | . | .
C[C@@H]1CN([C@H](C)CO)C(=O)Cc2cc(NC(=O)Nc3cccc4ccccc34)ccc2O[C@@H]1CN(C)Cc1ccc(Oc2ccccc2)cc1 | . | . | -2.0 | . | . | . | .
Cc1ccc(/C=N/N=C/c2ccc(C)s2)s1 | 10.6 | 0.9 | . | 4.1 | 18.4 | . | .
CCOc1ccc(/C=N/Nc2cc(N3CCOCC3)nc(C)n2)c(O)c1 | 7.2 | 5.1 | 0.8 | -15.1 | 34.2* | . | .
CCC(C)NC(=O)c1ccc2c(c1)N(Cc1ccccc1)C(=O)CS2 (stereo unspecified) | 11.0 | 96.6* | 0.9 | 11.8 | 4.4 | 68.3* | 78.1*
CNC(=O)c1ccc(-c2ccccc2)s1 | -5.7 | 28.3* | . | -11.6 | 5.2 | 78.3* | 52.9*
CCSc1nnc(-c2ccc(S(=O)(=O)N3CCOCC3)cc2)n1C | 5.9 | 29.5* | -2.9 | 7.7 | 9.7 | + | +

Compound activity (PubChem BioAssay)
